ERa coact pot = enhancers of ERα–SRC-1 coactivator binding, primary screen, biochemical, TR-FRET, ERα LBD, low estradiol. Estrogen receptor (Homo sapiens), P03372. TR-FRET ERalpha-LBD/SRC-Cy5 coactivator binding, 2 h; 100 = basal binding, no effect. coactivator binding (% of control), % at 25.6 µM. hit rate 1.3% among 86,000. AID 639, 2007; in the data active = activity above about 200%;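 note: binding measured in presence of low estradiol as agonist stimulus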
Target sequence (P03372 whole entry, looked up, the tested form may be a part): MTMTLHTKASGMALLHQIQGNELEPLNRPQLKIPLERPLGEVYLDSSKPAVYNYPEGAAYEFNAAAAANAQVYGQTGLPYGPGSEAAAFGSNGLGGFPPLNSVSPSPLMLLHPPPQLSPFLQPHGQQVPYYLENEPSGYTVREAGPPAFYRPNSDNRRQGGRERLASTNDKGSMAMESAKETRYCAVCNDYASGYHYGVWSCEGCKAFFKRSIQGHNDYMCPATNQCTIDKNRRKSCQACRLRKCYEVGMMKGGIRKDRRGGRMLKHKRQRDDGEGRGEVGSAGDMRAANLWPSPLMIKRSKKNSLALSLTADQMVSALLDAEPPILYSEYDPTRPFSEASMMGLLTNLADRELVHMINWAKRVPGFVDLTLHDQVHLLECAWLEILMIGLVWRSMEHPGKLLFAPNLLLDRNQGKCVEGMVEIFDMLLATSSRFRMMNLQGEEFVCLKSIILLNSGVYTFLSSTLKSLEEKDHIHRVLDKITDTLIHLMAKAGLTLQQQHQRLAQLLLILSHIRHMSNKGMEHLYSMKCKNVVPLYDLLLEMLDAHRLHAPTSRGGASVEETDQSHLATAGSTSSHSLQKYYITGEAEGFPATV
hDAT+cocaine = changed hDAT dopamine uptake under cocaine IC80, either direction, primary screen, cocaine antagonist project, cell-based, LLC-PK1 hDAT, [14C]-dopamine uptake, MLSMR | B-score at 10 µM | hit rate 1.3% among 110,000 | LLC-PK1 hDAT cells, [14C]-dopamine uptake with cocaine IC80; actives deviate in either direction | Sodium-dependent dopamine transporter (Homo sapiens), Q01959 | AID 449768, 2010;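 active = Z score or B-score, a plate-position-corrected score, falls beyond the plate's 99.7% confidence bounds, in either direction; inactive = both scores lie inside the 99.7% bounds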
ERa coact inh = ERα–SRC-1 coactivator interaction inhibitors, primary screen, biochemical, TR-FRET, ERα LBD, estradiol-bound | TR-FRET ER-alpha LBD / SRC-1 peptide | inhibition, % at 25.6 µM | hit rate 1.7% among 86,000 | AID 629, 2007; in the data active = inhibition above about 50%
MT1-MMP txn act = MT1-MMP promoter reporter activation – cell-based, luciferase luminescence, primary screen. AID 750, 2007. HT1080 MT1-MMP promoter luciferase reporter, overnight; stronger effect = higher value. hit rate 0.16% among 86,000. activation factor at 10 µM;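 active = activation factor of at least 2 for MT1-MMP transcription at 10 µM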
ERb SRC1 inh = inhibitors of ERβ-SRC1 coactivator interaction, primary screen, biochemical, TR-FRET, ERβ LBD, SRC-1 peptide | TR-FRET ER-beta LBD / SRC1-Cy5 peptide binding; receptor agonist-loaded with 1 µM estradiol | inhibition, % at 25.6 µM | Estrogen receptor beta (Homo sapiens), Q92731 | AID 633, 2007 | hit rate 1.3% among 86,000;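 active = compounds whose percent inhibition of the receptor-coactivator binding signal exceeds about 50% in the single-dose screen, limit read from the data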
Of the large screens only hits and unclear results are named; the others gave an inactive call; [ ] = dose if it differs, or a comment. Most compounds without a hit are left out; they make up all but 3.8% or so of the library.

CCOC(=O)N1CCN(c2c(-c3ccccc3)c3cc(Cl)ccc3[nH]c2=O)CC1	none (no result: ERa coact pot, hDAT+cocaine, ERa coact inh, ERb SRC1 inh)
Cc1ccc(OCC(=O)Nc2cccc(-c3nnc(-c4ccccc4)o3)c2)c(C)c1	none
CC(=O)c1cccc(NC(=O)C2CCCCC2)c1	ERa coact pot 263
CN1/C(=C/C2CC(=O)N(c3ccc([N+](=O)[O-])cc3)C2=O)C(C)(C)c2ccccc21 (stereo not drawn)	hDAT+cocaine 2.9
Cc1c(C)n(C)c2ccc(C(=O)Nc3cccc4ccccc34)cc12	none (no result: ERa coact pot, ERa coact inh, MT1-MMP txn act, ERb SRC1 inh)
O=C(Nc1ccc(S(=O)(=O)N2CCCc3ccccc32)cc1)C1CCCO1 (stereo not drawn)	none
O=C(O)Cc1ccc(NC(=O)C2CC=CCC2C(=O)O)cc1 (stereo not drawn)	ERa coact pot 233.9
Cc1cc(NC(=O)CSc2nc3ccccc3c(=O)n2Cc2ccc(F)cc2)no1	ERa coact pot 232[fluorescence artefact?], ERb SRC1 inh 50[fluorescence artefact?]
COC(=O)c1ccc(CSc2nnc(Nc3ccc(OC)cc3)s2)o1	none
CS(=O)(=O)c1sc2nc(-c3cccs3)cc(-c3ccccc3)c2c1N	MT1-MMP txn act 2.2
Cn1cc(C(=O)NC2CCCCCC2)c(=O)c2cc(S(=O)(=O)N3CCCC3)ccc21	ERa coact pot 232[fluorescence artefact?], ERa coact inh 65 (no result: hDAT+cocaine)
CCOc1ccc(OCC)c(NC(=O)CSc2nc3c(c(=O)n(C)c(=O)n3C)n2C(C)C)c1	hDAT+cocaine 3
CCO[C@@H]1OC(C(=O)N2CCOCC2)=C[C@H](c2coc3ccccc3c2=O)[C@H]1CCCO	none (no result: ERa coact pot, ERa coact inh, MT1-MMP txn act, ERb SRC1 inh)
Cc1ccc2nc(N3CCN(C=O)CC3)nc(-c3ccccc3)c2c1	hDAT+cocaine 2.8
CCOC(=O)C[C@H]1c2ccc(C(F)(F)F)cc2S(=O)(=O)N1C(C)C	none (no result: ERa coact pot, ERa coact inh, MT1-MMP txn act, ERb SRC1 inh)
COc1c(C)cccc1C(=O)NC(=S)Nc1ccc2c(c1)Cc1ccccc1-2	ERa coact pot 245[fluorescence artefact?] (no result: hDAT+cocaine)
CNc1ccc(Br)cc(C(=O)/C=C/c2cc(OC)ccc2OC)c1=O	ERa coact inh 71[fluorescence artefact?], ERb SRC1 inh 65[fluorescence artefact?]
CN1C(=O)/C(=C2\SC(=S)N(CC3CCCO3)C2=O)c2ccccc21 (stereo not drawn)	none
CSc1cc(-c2ccccc2)n(Cc2c(Cl)cccc2Cl)c(=O)c1C#N	none
CC(C)CNc1c(N)c(=O)oc2ccccc12	none
Cc1c(NC(=O)c2ccc3c(c2)OCO3)cccc1-c1nc2ccccc2o1	none
C#CCNC(=O)C1=C[C@H](c2cn(C(C)=O)c3ccccc23)C[C@H](OCc2ccc(CO)cc2)O1	none (no result: ERa coact pot, ERa coact inh, MT1-MMP txn act, ERb SRC1 inh)
CCOC(=O)c1ccc(N2C(=O)C3CC=CCC3C2=O)cc1 (stereo not drawn)	hDAT+cocaine 7.85
CCCCN1C(N)=NC[C@@H]1CCCCN	none (no result: ERa coact pot, ERa coact inh, MT1-MMP txn act, ERb SRC1 inh)
COc1cccc(C(=O)N(Cc2cc3cc(C)ccc3[nH]c2=O)CC2CCCO2)c1 (stereo not drawn)	hDAT+cocaine 3
O=C(Cn1nnc(-c2ccc(N3CCOCC3)cc2)n1)OC1CCCCC1	ERa coact pot 208
COc1ccc(-c2cc(C(=O)Nc3cccc(C(C)=O)c3)no2)cc1	ERa coact pot 228[fluorescence artefact?] (no result: MT1-MMP txn act)
CC(C)(C)OC(=O)N1CC=C2C(C#N)=C(N)C(C#N)(C#N)[C@H](c3cccnc3)[C@H]2C1	none (no result: ERa coact pot, ERa coact inh, MT1-MMP txn act, ERb SRC1 inh)
Cc1ccc(N2CCn3c2nc2c3c(=O)n(CCc3ccccc3)c(=O)n2C)cc1	ERa coact inh 60[fluorescence artefact?] (no result: hDAT+cocaine)
CCOc1cc(NC(=S)NCCCN2CCOCC2)c(OCC)cc1NC(=O)CC(C)C	none (no result: ERa coact pot, ERa coact inh, MT1-MMP txn act, ERb SRC1 inh)
Fc1ccc(Cn2nnnc2CN2CCN(C3CCCCC3)CC2)cc1	ERa coact pot 218[fluorescence artefact?]
Cc1cc(C)n2c(SC/C(O)=C(\C#N)c3nc4ccccc4[nH]3)nnc2n1	ERa coact inh 96.8[fluorescence artefact?], ERb SRC1 inh 68.8[fluorescence artefact?]
O=C(C1=C[C@@H](c2csc3ccccc23)C[C@@H](OCCCCO)O1)N1CCN(Cc2ccc3c(c2)OCO3)CC1	none (no result: ERa coact pot, ERa coact inh, MT1-MMP txn act, ERb SRC1 inh)
Cc1cc(C(=O)CSc2nnc(-c3cccnc3)n2-c2ccccc2F)c(C)n1C	ERa coact inh 70
O=[N+]([O-])c1nn(-c2ccc3c(c2)OCCO3)n(O)c1=NCc1ccccc1Cl	hDAT+cocaine 14 (no result: ERa coact pot, ERa coact inh, MT1-MMP txn act, ERb SRC1 inh)
O=C(CSc1nnc(-c2ccccc2Br)o1)N1CCc2ccccc2C1	hDAT+cocaine 2.9
COc1cc(OC)cc(-c2nnc(SCC(=O)Nc3cc(C)on3)o2)c1	ERa coact pot 393[fluorescence artefact?] (no result: hDAT+cocaine)
CCn1c(SCC(=O)Nc2oc(-c3ccccc3)c(-c3ccccc3)c2C#N)nnc1-c1ccco1	none
Cn1nc(C(=O)N2CCc3ccccc3C2)c2ccccc2c1=O	hDAT+cocaine 0.78
N/C(=N\OC(=O)c1ccco1)c1ccccc1	MT1-MMP txn act 2
O=C(NCc1ccccn1)C1C2C=CC(C2)C1C(=O)Nc1ccc(F)cc1 (stereo not drawn)	none
CC(=O)Nc1cccc(NC(=O)c2oc3ccccc3c2C)c1	none (no result: MT1-MMP txn act)
Cc1ccc(-c2nn3c(-c4ccco4)nnc3c3ccccc23)cc1S(=O)(=O)NCC1CCCO1 (stereo not drawn)	ERa coact pot 218, ERa coact inh 55[fluorescence artefact?]
CCC(CC)C(=O)Nc1cc(C)c2c(=O)oc3ccccc3c2n1	none
C=CCN1C(=O)CSc2ccc(C(=O)N3CCC(C)CC3)cc21	none
CCSc1nnc(-c2ccc(OC)cc2)o1	none (no result: ERa coact pot, ERa coact inh, ERb SRC1 inh)
Cc1cc(C(=O)CSc2nnc(-c3ccccc3)n2C)c(C)n1C	none
CNC(=O)c1[nH]cnc1C(=O)N[C@@H](C)C(=O)OCc1ccccc1	hDAT+cocaine 2.4 (no result: ERa coact pot, ERa coact inh, MT1-MMP txn act, ERb SRC1 inh)
CCOc1ccc(NC(=O)CC2C(=O)N(C)C(=S)N2Cc2ccc3c(c2)OCO3)cc1 (stereo not drawn)	none (no result: ERa coact pot, ERa coact inh, MT1-MMP txn act, ERb SRC1 inh)
Cc1cccc(OCc2nnc(SCC(=O)Nc3ccc(C)c(C)c3)o2)c1	ERa coact pot 230.3
Cn1c(Cn2c(=O)sc3ccccc32)nnc1SCC(=O)NC1CCCC1	hDAT+cocaine 7.6
COCCn1c(SCc2nc(N)nc(Nc3ccccc3C)n2)nc2ccccc2c1=O	none
Cn1c(=O)c2ncn(CC(=O)Nc3cccc(-c4nc5ccccc5s4)c3)c2n(C)c1=O	none (no result: ERa coact pot, ERa coact inh, MT1-MMP txn act, ERb SRC1 inh)
CCC1=C(OC(=O)N(CC)CC)N2C(=O)OC(=NCC3CC3)[C@]2(C)[C@H]2C1=CC[C@H]1C(=O)N(c3ccccc3)C(=O)[C@H]12	none (no result: ERa coact pot, hDAT+cocaine, ERa coact inh, ERb SRC1 inh)
CCN(CC)CCC(c1ccc2c(c1)OCO2)c1c(O)cc(OC)cc1OC (stereo not drawn)	none (no result: ERa coact pot, ERa coact inh, MT1-MMP txn act, ERb SRC1 inh)
COc1cccc(-n2nnc3c(=O)n(Cc4cccc(F)c4)cnc32)c1	ERa coact pot 269
CCOC(=O)C1=C(c2ccccc2)NC(SCC(=O)NC2CCCCC2)=C(C#N)C1c1ccco1 (stereo not drawn)	ERa coact pot 364[fluorescence artefact?]
